Test results from PubChem BioAssay (NCATS).
Inconclusive results are not listed. Entries that show only a call come without a potency. Activity calls are given as the source filed them. The call rests on the fitted dose curve; in most records, active means well fitted cell-killing curve with a large enough effect; inconclusive means small, poorly fitted or top-dose-only effect, or effect the other way; inactive means no such curve, though single readings can be large or run the other way.

assay: Quantitative High-Throughput drug screen in 47 multiple myeloma cell lines against the NCATS MIPE library collection: KMS28BM_JCRB cell viability assay (AID 1919874); conditions: CellTiter-Glo ATP, 48 h; series mostly up to 45.8 µM; further: nearly all actives have a fitted effect of over 35% in size
Outline: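 Readout: median RLU from CellTiter-Glo after 5 min at room temperature. Preceding step was 48 h drug treatment of 500 cells/well at 37 °C, 5% CO2, with DMSO-only and media-only control wells.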
Potency means the concentration at half of the fitted maximal effect.

| SMILES | Potency |
| --- | --- |
| COc1cc(Oc2ccnc3cc(OC)c(OC)cc23)ccc1NC(=O)NC(C)c1nccs1 (configuration not stated) | 9.35 µM (active) |
| Cc1c(CN2CCN(C(=O)C(C)C)CC2)sc2c(N3CCOCC3)nc(-c3cnc(N)nc3)nc12 | 0.0372 µM (active) |
| CCn1c(-c2nonc2N)nc2c(C#CC(C)(C)O)ncc(OC[C@H]3CCCNC3)c21 | 0.372 µM (active) |
| CC(C=CC1=C(C)CCCC1(C)C)=CC=CC(C)=CC(=O)O | inactive |
| COc1ccccc1[C@H](c1cccc2ccccc12)[C@@](C)(C#N)C(=O)N1CCC(c2cccc(C(F)(F)F)c2)CC1 | 4.18 µM (active) |
| CCc1ccc(CCOc2ccc(CC3SC(=O)NC3=O)cc2)nc1 (configuration not stated) | inactive |
| Cn1cc(-c2ccc3nnc(C(F)(F)c4ccc5ncccc5c4)n3n2)cn1 | inactive |
| CN1CCN(CCCN2c3ccccc3Sc3ccc(C(F)(F)F)cc32)CC1 | inactive |
| CCn1cc(C(=O)O)c(=O)c2cc(F)c(N3CCNC(C)C3)c(F)c21 (configuration not stated) | inactive |
| COc1ccc(-c2ccc3c(N4CCOC[C@H]4C)nc(N4CCOC[C@H]4C)nc3n2)cc1CO | 0.0083 µM (active) |
| CCCCCCCc1ccc(CCc2cccc(O)c2C(=O)O)cc1 | inactive |
| O=C(Nc1cccnc1)N1CCC(Cc2cccc(Oc3ccc(C(F)(F)F)cn3)c2)CC1 | 8.33 µM (active) |
| CCCc1nc2c(C)cc(-c3nc4ccccc4n3C)cc2n1Cc1ccc(-c2ccccc2C(=O)O)cc1 | inactive |
| CC1(C)SCCN(S(=O)(=O)c2ccc(OCC#CCO)cc2)[C@@H]1C(=O)NO | inactive |
| Cc1cc(C=c2sc3nc4ccccc4n3c2=O)c(C)n1-c1ccccc1 | inactive |
| S=C(NCc1ccc2c(c1)OCO2)N1CCN(c2ncnc3c2oc2ccccc23)CC1 | 1.36 µM (active) |
| O=C(O)COCCN1CCN(C(c2ccccc2)c2ccc(Cl)cc2)CC1 (configuration not stated) | inactive |
